# Laboratory results published in PubChem BioAssay (EPA / NIEHS).
# “And” between values parts separate entries of the source, which are not always exact repeats. Identical values can stand only once. Inconclusive results are not listed. The source made the active and inactive calls. How the source made its calls, unless noted: active means hit-call score of the fitted dose curve at least 0.9, where 1 is the maximum; inconclusive means response in the unintended direction; inactive means score below 0.9.
# Tests used:
# [1] = Tanguay_ZF_120hpf_NC_legacy: (Legacy) Oregon State University Tanguay Lab 120 Hour Post-fertilization zebrafish Assay for Notochord and Tail Malformation (AID 2283656)
# Outline: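 Dechorionated Tropical 5D wild-type zebrafish embryos, one per well from 6 hpf, statically exposed to 120 hpf at 28C in 0.64% DMSO final. Notochord distortion scored present/absent by brightfield; dead embryos excluded.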
# [2] = CCTE_Simmons_CellTiterGLO_HEK293T: Viability Assessment in CCTE's Assays for Thyroperoxidase (TPO) Inhibition, Simmons Lab (AID 2283665);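 on AC50: cells exposed to compound for 24 h before readout; actives reduce ATP signal below DMSO vehicle meaning cytotoxicity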
# Outline: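 HEK293T cells in DMEM with 1% FBS, dosed 24 h at 37C with 8 concentrations, 5 nM–87.5 uM final, 0.5% DMSO. ATP measured by CellTiter Glo luminescence; loss of signal vs DMSO, three biological replicates.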
# [3] = Tanguay_ZF_120hpf_TR_legacy: (Legacy) Oregon State University Tanguay Lab 120 Hour Post-fertilization zebrafish Assay for Touch Response (AID 2283667)
# Outline: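 Tropical 5D wild-type zebrafish embryos statically exposed to 120 hpf at 28°C, sealed and dark-covered, 0.64% DMSO final; touch response scored as present/absent by brightfield microscopy at 120 hpf. Trimethyltin chloride 5 uM positive control; dead embryos not scored.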
# [4] = CCTE_Padilla_ZF_144hpf_TERATOSCORE: (Legacy) CCTE's 144 Hour Post-fertilization zebrafish Assay Teratoscore, Padilla Lab (AID 2283679; active means hit-call score of the fitted dose curve at least 0.9, where 1 is the maximum; inactive means score below 0.9;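 on AC50: zebrafish embryos with chorions exposed by immersion from 6-8 hpf to 5 dpf with daily renewal; teratogenicity score from eye scoring of death hatching and malformations at 144 hpf; higher score means more developmental defects relative to DMSO baseline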)
# Outline: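 Larvae scored by eye at 144 hpf for death, hatching and malformations after a day in clean Hanks'. Before that, daily-renewed exposure at 80 uM (0.4% DMSO, 26C) from roughly 6-8 hpf through 5 dpf, 4 embryos per chemical.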
# [5] = STM_H9_OrnithineISnorm_perc: Stemina devTOX quickPredict H9 human embryonic stem cell (hESC)-based Assay for Ornithine (ORN) Metabolite Biomarker, Normalized (AID 2283712; active means hit-call score of the fitted dose curve at least 0.9, where 1 is the maximum; inactive means score below 0.9;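 further: ornithine released into spent medium during last day measured by mass spectrometry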)
# Outline: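 Undifferentiated H9 hESCs exposed 72 h with daily media and compound renewal; final 24-h conditioned medium analysed by UPLC-HRMS. Ornithine peak area normalised to spiked C13 standard and to median 0.1% DMSO control; viability by CellTiter-Fluor.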
# [6] = STM_H9_CystineISnorm_perc: Stemina devTOX quickPredict H9 human embryonic stem cell (hESC)-based Assay for Cystine (CYSS) Metabolite Biomarker, Normalized (AID 2283713; active means hit-call score of the fitted dose curve at least 0.9, where 1 is the maximum; inactive means score below 0.9)
# Outline: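 Undifferentiated H9 hESCs exposed 72 h, compound and media replaced every 24 h; final 24-h media analysed by UPLC-HRMS. Cystine normalized to C13 spike-in standard and median 0.1% DMSO control.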
# [7] = STM_H9_OrnCyssISnorm_ratio: Stemina devTOX quickPredict H9 human embryonic stem cell (hESC)-based Assay for Ornithine (ORN):Cystine (CYSS) Ratio (AID 2283714)
# Outline: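 Undifferentiated H9 hESCs exposed 72 h, media and compound replaced every 24 h; final 24-h conditioned media deproteinized and analysed by UPLC-HRMS against C13 spike-ins. Value is the internal-standard-normalized ORN/CYSS ratio versus 0.1% DMSO.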
# [8] = read-out: solute carrier (SLC10A1), SLC10A1 (gene 6554); experiment: LTEA_HepaRG_SLC10A1: Life Technologies and Expression Analysis (LTEA) Assay for solute carrier (SLC10A1) using HepaRG (AID 2283657; active means hit-call score of the fitted dose curve at least 0.9, where 1 is the maximum; inactive means score below 0.9); conditions: mRNA level, 48 h; actives raise or lower the signal
# Outline: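 HepaRG cells (single lot) exposed 48 h in serum-free induction medium, 8-point half-log series from 100 uM top in 0.5% DMSO, duplicate. SLC10A1 mRNA by qRT-PCR normalised to ACTB, GAPDH, POLR2A; bidirectional fit versus DMSO.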
# [9] = read-out: matrix metalloproteinase-1 (MMP1), MMP1 (gene 4312); experiment: LTEA_HepaRG_MMP1: Life Technologies and Expression Analysis (LTEA) Assay for matrix metalloproteinase-1 (MMP1) using HepaRG (AID 2283658; active means hit-call score of the fitted dose curve at least 0.9, where 1 is the maximum; inactive means score below 0.9); conditions: mRNA level, 48 h; actives raise or lower the signal
# Outline: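 HepaRG, ~100,000 cells/well, 48 h pre-culture; serum-free induction medium; test chemical 8 conc (max 100 uM, half-log), duplicate, 48 h; 0.5% DMSO; qRT-PCR MMP1, housekeeping-normalized; gain/loss fit vs DMSO.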
# [10] = read-out: Cytochrome P450 (CYP24A1_1), CYP24A1 (gene 1591); experiment: LTEA_HepaRG_CYP24A1_1: Life Technologies and Expression Analysis (LTEA) Assay for Cytochrome P450 (CYP24A1_1) using HepaRG (AID 2283671; active means hit-call score of the fitted dose curve at least 0.9, where 1 is the maximum; inactive means score below 0.9); conditions: mRNA level, 48 h; actives raise or lower the signal
# Outline: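 Differentiated human HepaRG cells in serum-free induction medium, exposed 48 h in duplicate to eight half-log concentrations from 100 uM top, 0.5% DMSO. Transcript measured by TaqMan qRT-PCR, normalised to ACTB, GAPDH, POLR2A; bidirectional fitting versus DMSO.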
structure (smiles),measurement,setting,value
CC[C@H](C)C(=O)O[C@H]1C[C@@H](C)C=C2C=C[C@H](C)[C@H](CC[C@@H]3C[C@@H](O)CC(=O)O3)[C@H]21,outcome,[1],inactive
same,outcome,[2],inactive
same,outcome,[3],inactive
same,AC50,[4],7.47 nM (active) and 5.89 nM (active) and 5.45 nM (active)
same,outcome,[5],inactive
same,AC50,[6],13.2 µM (active)
same,AC50,[7],6.84 µM (active)
CC1=CC(=O)CC(C)(C)C1,outcome,[1],inactive
Cn1cnc([N+](=O)[O-])c1Sc1ncnc2nc[nH]c12,outcome,[1],inactive
same,AC50,[2],1.09 µM (active)
same,outcome,[3],inactive
same,AC50,[5],3.25 µM (active)
same,AC50,[6],3.49 µM (active)
same,AC50,[7],3.28 µM (active)
CC(C)=CCC/C(C)=C\CO,outcome,[1],inactive
same,outcome,[2],inactive
same,outcome,[3],inactive
CN(C)c1ccc(N=NS(=O)(=O)O)cc1,outcome,[1],inactive
same,outcome,[2],inactive
same,outcome,[3],inactive
same,AC50,[5],28.5 µM (active)
same,AC50,[6],16.9 µM (active)
same,AC50,[7],20.5 µM (active)
CC(C)=CCCC(C)CCO (configuration not stated),outcome,[1],inactive
same,outcome,[2],inactive
same,outcome,[3],inactive
O=C(O)c1cc(N=Nc2ccc(S(=O)(=O)Nc3ccccn3)cc2)ccc1O,outcome,[1],inactive
CC/C(=C\C(=N/O)C(N)=O)C(C)[N+](=O)[O-] (configuration not stated),outcome,[1],inactive
same,outcome,[2],inactive
same,outcome,[3],inactive
same,outcome,[4],inactive
O=c1n(CC2CO2)c(=O)n(CC2CO2)c(=O)n1CC1CO1 (configuration not stated),outcome,[1],inactive
same,outcome,[2],inactive
same,outcome,[3],inactive
same,AC50,[5],0.49 µM (active)
same,AC50,[6],0.166 µM (active)
same,AC50,[7],0.295 µM (active)
O=C(O)CCN(C1(C(=O)NO)CCCC1)S(=O)(=O)c1ccc(Oc2ccc(F)cc2)cc1,outcome,[1],inactive
same,outcome,[2],inactive
same,outcome,[3],inactive
NC(=O)NO,outcome,[1],inactive
same,outcome,[2],inactive
same,outcome,[3],inactive
same,AC50,[5],371 µM (active)
same,AC50,[6],153 µM (active)
same,AC50,[7],392 µM (active)
CCn1nc(Cc2ccccc2)cc1C1CCN(C[C@H]2C[C@H](N(C)[C@@H](C(=O)O)C(C)C)C[C@@H]2c2cccc(F)c2)CC1,outcome,[1],inactive
same,AC50,[2],42.8 µM (active)
same,outcome,[3],inactive
CCCCCCc1ccc(O)cc1O,outcome,[1],inactive
same,AC50,[2],21.3 µM (active)
same,outcome,[3],inactive
same,AC50,[4],14.9 µM (active)
CC(C)CCCCCCOC(=O)c1ccc(C(=O)OCCCCCCC(C)C)c(C(=O)OCCCCCCC(C)C)c1,outcome,[1],inactive
same,outcome,[8],inactive
same,outcome,[9],inactive
same,outcome,[3],inactive
same,outcome,[10],inactive
CCOc1cccc(-n2cc(C(=O)N3CCN(c4cc(C(=O)O)c5ccccc5c4)CC3)nc2-c2ccc(C)cc2)c1,outcome,[1],inactive
same,AC50,[2],22.6 µM (active)
same,outcome,[3],inactive
same,AC50,[4],16.6 µM (active)
COC(=O)c1c(Cl)c(Cl)c(C(=O)OC)c(Cl)c1Cl,outcome,[1],inactive
C[C@](N)(Cc1ccc(O)c(O)c1)C(=O)O,outcome,[1],inactive
same,AC50,[2],39.8 µM (active)
same,outcome,[3],inactive
CCCN(C1CCN(C(=O)C2CCNCC2)CC1)[C@@H]1CCc2ccc(OC)cc2C1,outcome,[1],inactive
same,AC50,[2],18.2 µM (active)
same,outcome,[3],inactive
same,outcome,[4],inactive
C=CC(=C)CCC=C(C)C,outcome,[1],inactive
same,outcome,[8],inactive
same,outcome,[9],inactive
same,outcome,[2],inactive
same,outcome,[3],inactive
same,outcome,[10],inactive
On1ccccc1=S,AC50,[1],0.561 µM (active)
same,outcome,[2],inactive
same,outcome,[3],inactive
same,AC50,[4],27.7 µM (active)
same,AC50,[5],8.49 µM (active)
same,AC50,[6],5.86 µM (active)
same,AC50,[7],7.94 µM (active)
CCOC(=O)c1ccc(C2CCC(NC[C@H](O)COc3ccc(O)c(NS(C)(=O)=O)c3)CC2)cc1 (some centres not stated),outcome,[1],inactive
same,AC50,[2],18.3 µM (active)
same,outcome,[3],inactive
same,outcome,[5],inactive
same,AC50,[6],1.37 µM (active)
same,AC50,[7],1.42 µM (active)
CCNc1ccccc1,outcome,[1],inactive
same,outcome,[2],inactive
same,outcome,[3],inactive
Cc1ccc(N)cc1O,outcome,[1],inactive
same,outcome,[2],inactive
same,outcome,[3],inactive
same,outcome,[4],inactive
CCC(C)(C)C(=O)O[C@H]1C[C@@H](C)C=C2C=C[C@H](C)[C@H](CC[C@@H]3C[C@@H](O)CC(=O)O3)[C@H]21,outcome,[1],inactive
same,AC50,[2],43.8 µM (active)
same,AC50,[3],0.664 µM (active)
same,AC50,[4],115 nM (active) and 2.58 nM (active) and 7.92 nM (active)
same,AC50,[5],0.000728 µM (active)
same,outcome,[6],inactive
O=P(OC(CCl)CCl)(OC(CCl)CCl)OC(CCl)CCl,outcome,[1],inactive
same,outcome,[2],inactive
same,AC50,[4],14.3 µM (active)
same,outcome,[5],inactive
same,outcome,[6],inactive
same,outcome,[7],inactive
O=C(OC[C@H]1O[C@@H](OC(=O)c2cc(O)c(O)c(OC(=O)c3cc(O)c(O)c(O)c3)c2)[C@H](OC(=O)c2cc(O)c(O)c(OC(=O)c3cc(O)c(O)c(O)c3)c2)[C@@H](OC(=O)c2cc(O)c(O)c(OC(=O)c3cc(O)c(O)c(O)c3)c2)[C@@H]1OC(=O)c1cc(O)c(O)c(OC(=O)c2cc(O)c(O)c(O)c2)c1)c1cc(O)c(O)c(OC(=O)c2cc(O)c(O)c(O)c2)c1,outcome,[1],inactive
same,AC50,[2],1.41 µM (active)
same,outcome,[3],inactive
same,AC50,[4],4.71 µM (active)
